Assay outcomes deposited in PubChem by National Center for Advancing Translational Sciences (NCATS).
Pf growth 48h: Primary qHTS for delayed death inhibitors of the malarial parasite plastid, 48 hour incubation; P. falciparum luciferase growth in erythrocytes, 48 h; Potency, µM (doses to about 28.7 µM), without a hit: at the highest dose activity change, negative = inhibition, actives largely listed as inhibitors; 310,000 compounds, 5.9% hits
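Growth was read as firefly luciferase luminescence after a 48 h, 37 C, 5% CO2 exposure of compounds to reporter-bearing P. falciparum cultures (0.1% parasitemia, 2% hematocrit final) in Albumax-supplemented RPMI 1640.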
Pf growth 96h: Primary qHTS for delayed death inhibitors of the malarial parasite plastid, 96 hour incubation | 320,000 compounds, 6.9% hits | P. falciparum luciferase reporter growth, 96 h | AID 504834, 2011 | Potency, µM (highest dose often 28.7 µM), for inactives: at the highest dose activity change, negative = inhibition, most hits filed as inhibitors
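Luminescence readout: decreased luciferase signal marks inhibited growth of reporter-expressing P. falciparum in infected red cells (2% hematocrit, 0.05% parasitemia final), exposed to compound two generations (96 h, 37 C, 5% CO2).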
HCV inh: qHTS Assay for Inhibitors of Hepatitis C Virus (HCV) | Potency, µM (top dose mostly 41.8 µM), for inactives: at the top dose activity change, negative = inhibition, most hits filed as inhibitors | Huh7.5.1 HCVcc-Cre infection, luciferase reporter, 44 h | 340,000 compounds, 3.4% hits | AID 651820, 2012
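Whole-lifecycle infectious HCVcc-Cre system; cells 1,000/well, compound then virus (~0.5 moi) added 4 h after plating, 44 h culture. Luciferase read 15 sec following 15 min substrate incubation, room temp.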
AMA1 RON2 block: qHTS for Inhibitors of AMA1-RON; Towards Development of Antimalarial Drug Lead: Primary Screen | Plasmodium falciparum AMA1 (3D7) - RON2 peptide interaction | AlphaScreen AMA1-biotinylated RON2 peptide binding | Potency, µM (top dose mostly 58.2 µM), for the others: top-dose activity change, negative = inhibition, usual class: inhibitors | 360,000 compounds, 0.2% hits | AID 720542, 2013;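 further: 0% = vehicle wells and -100% = peptide control; nearly all actives have a fitted effect of over 45% in size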
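AMA1 (3D7) with his tag at 25 nM final met compounds first, then biotinylated RON2 peptide at 25 nM; detection used donor plus acceptor beads, 10 µg/mL apiece, read by AlphaScreen after 30 min at room temperature.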
* hit, by the source's call; ? = inconclusive; nt = no result given; [ ] = dose if it differs, or a comment. Compounds with a hit are over-represented: about 11% of the library has one in this group of screens. The call rests on the fitted dose curve; in most records, active means well fitted curve in the direction sought with a large enough effect; inconclusive means small, poorly fitted or top-dose-only effect, or another doubt; inactive means no such curve, though single readings can be large; an effect the other way counts as inactive or inconclusive. Unless noted, on the % scale 0 is the no-effect control and ±100 the full control effect; potency means the concentration at half of the fitted maximal effect.

SMILES	Pf growth 48h	Pf growth 96h	HCV inh	AMA1 RON2 block
COc1ccccc1-c1c(C)oc2cc(OCC(=O)OCc3ccccc3)ccc2c1=O	-23%	1%	11%	13%[2.32 µM]
CCOc1ccc(NC(=O)c2cc3ccccc3cc2OC)cc1	-26%	-44%	10µM*	4%
CCCCOc1ccccc1C1NC(=O)NC(C)=C1C(=O)OCc1ccco1 (stereo unspecified)	9.3µM*	?	-19%	-1%
COCOc1ccc(C=O)cc1OCOC	nt	nt	5%	6%
CSCC[C@H](NC(=O)C(C)(C)Oc1ccc(Cl)cc1)c1nc2ccccc2[nH]1	?	10µM*	-7%	-1%
COc1ccc(-c2csc(C(C)(NC(C)=O)c3ccccc3)n2)cc1 (stereo unspecified)	nt	nt	nt	-15%
COc1ccc(C(=O)N/N=C\c2ccc(OC)c(COc3ccccc3Br)c2)c(OC)c1	-6%	-20%	18µM*	45%
C=C(C)Cn1c(N2CCC(Cc3ccccc3)CC2)nc2c1c(=O)[nH]c(=O)n2C	13µM*	?	-12%	-10%
CCOC(=O)c1c(-c2ccccc2Cl)csc1NC(=O)c1cc(S(=O)(=O)N2CCOCC2)ccc1C	15µM*	?	?	0%
CCc1ccc(Nc2n[n+](-c3ccccc3)c(-c3ccc(N(CC)CC)cc3)s2)cc1	?	3.3µM*	11µM*	26%
COc1ccc(CNCC(O)(c2ccccc2)c2ccccc2)cc1OC	?	?	?	-5%
OCCN1CCN(c2nc(NCc3ccco3)c3ccccc3n2)CC1	?	9.3µM*	?	-15%
COc1ccc2nc(NC(=O)CN(c3ccc(C)cc3)S(=O)(=O)c3c(C)nn(C)c3C)sc2c1	12µM*	2.6µM*	?	-13%
Cc1cc(C)cc(N(C(C)C(=O)NCCC2=CCCCC2)S(C)(=O)=O)c1 (stereo unspecified)	nt	?	?	-5%
O=C(O)CNc1ccc(S(=O)(=O)C(F)(F)F)cc1[N+](=O)[O-]	21%	-10%	21%	-1%
CCCCCCCCNC(=S)NCCN1CCCCC1	8.3µM*	0%	?	0%
CCOC(=O)N1CCN(C(=O)C[C@@H]2C[C@@]3(C(=O)OC)CCCCC=C3N(Cc3cccc4ccccc34)C2=O)CC1	nt	nt	nt	10%
CSCCC(NC(=O)COc1ccccc1)C(=O)OCc1ccc([N+](=O)[O-])cc1 (stereo unspecified)	-16%	23%	-14%	-23%
NC1=NC(c2ccc(Cl)cc2)N(c2ccc(S(N)(=O)=O)cc2)C(N)=N1 (stereo unspecified)	?	9.3µM*	-3%	4%
COCCN=c1scc(-c2cccs2)n1/N=C/c1ccc(O)c(O)c1O	9.3µM*	4.1µM*	?	-22%
O=C1N/C(=N\N=C\c2cccs2)SC1Cc1cccc(Cl)c1 (stereo unspecified)	13µM*	8%	?	3%
CN(C)S(=O)(=O)c1cccc(-c2cn3ccccc3n2)c1	18%	10µM*	12%	2%
Cc1ccc(S(=O)(=O)N(C)C[C@@H]2OCc3cnnn3CCCC(=O)N([C@@H](C)CO)C[C@H]2C)cc1	nt	nt	nt	10%
CCOCCn1c(N2CCCC2)nc2c1c(=O)[nH]c(=O)n2C	42%	?	5%	12%
COc1ccccc1CNC(=O)[C@H](C)NC(=O)C1CCN(C(=O)[C@@H](N)CC(C)C)CC1	2%	-11%	10%	-2%
SMILES	Pf growth 48h	Pf growth 96h	HCV inh	AMA1 RON2 block
CCOc1ccc(Nc2cc(C)nc3c(C)cccc23)cc1	?	-22%	?	4%
COc1ccc(OC)c2[nH]c(C(=O)N/N=C/c3ccccc3O)cc12	nt	?	3.2µM*	52%
c1ccc(N2CCN(c3ncnc4scc(-c5cccs5)c34)CC2)cc1	?	-27%	11µM*	-12%
COc1ccc(-c2nnc(NC(=O)c3ccc(S(=O)(=O)N4CCCc5ccccc54)cc3)o2)cc1	12µM*	?	10µM*	160%
O=C(/C=C/c1ccc([N+](=O)[O-])cc1)Nc1cccc(C(=O)Nc2ccccc2C(=O)O)c1	-28%	59%	-10%	-3%
CCOc1ccc(/C=N/NC(=O)c2nnn(-c3nonc3N)c2-c2ccc(OCC)cc2)cc1	0%	-3%	?	8%
O=C(CSc1nnc(NC(=O)C2CCC2)s1)Nc1ccccc1F	3%	7%	-8%	-5%
O=C(COC(=O)c1ccc(S(=O)(=O)Nc2ccccc2)cc1)NCCC1=CCCCC1	18%	28%	9%	-4%
